{"source": "PubChem BioAssay (NCI)", "note": "About 79,000 compounds went through this panel and 15% of them were active in at least one assay; those are over-represented in the sample as a whole. Activity calls are given as the source filed them. Cut-off read from the data, not from the text of the source: active = growth inhibition above about 70%; inactive = the rest."}
{"assay": "NCI Yeast Anticancer Drug Screen. Data for the mec2-1 strain (AID 157)", "settings": "S. cerevisiae mec2-1 strain, at 50.0 µM, stronger effect = higher value", "how_it_was_run": "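Cells of the genetically defined mec2-1 yeast strain are incubated with test compound. Inhibition of growth is calculated against vehicle-treated controls.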"}
{"smiles": "O=c1/c(=C/c2ccco2)sc2nc3ccccc3n12", "growth inhibition": "5.35% (inactive)"}
{"smiles": "CO/N=C1\\CC(NC(=O)C(F)(F)F)c2ccsc21", "note": "(configuration not stated)", "growth inhibition": "6.9% (inactive)"}
{"smiles": "COc1cc(NCCCCCNC(C)C)c2nccc(C)c2c1", "growth inhibition": "43.1% (inactive)"}
{"smiles": "Cc1ccc(N(C)C(=O)Nc2ccccc2)c(C)c1", "growth inhibition": "3.6% (inactive)"}
{"smiles": "CC(=O)n1cc(CS)c(=O)[nH]c1=O", "growth inhibition": "1.2% (inactive)"}
{"smiles": "Cc1cccc(C)c1/[N+]([O-])=C/c1cccc([N+](=O)[O-])c1", "growth inhibition": "-31.1% (inactive)"}
{"smiles": "COc1nc(C(O)C2OC(C)(C)OCC2O)[nH]c1C#N", "note": "(configuration not stated)", "growth inhibition": "7% (inactive)"}
{"smiles": "COC(CN(C)C(=S)Nc1cccc2ccccc12)OC", "growth inhibition": "-74% (inactive)"}
{"smiles": "N#CC(C#N)c1ccc(C(C#N)C#N)cc1", "growth inhibition": "-6.75% (inactive)"}
{"smiles": "CCCC1c2c(ccc3ccccc23)Oc2ccc3ccccc3c21", "growth inhibition": "2.4% (inactive)"}
{"smiles": "c1ccc2c(c1)ccc1c3ccccc3ncc21", "growth inhibition": "27.8% (inactive)"}
{"smiles": "C=CCNC(=S)Nc1c(C)cc(C)cc1C", "growth inhibition": "8.4% (inactive)"}
{"smiles": "CCn1c2ccc(N(C)C)cc2c2cc(N(C)C)ccc21", "growth inhibition": "-38.5% (inactive)"}
{"smiles": "CC1(C)OC2(CC1C1(C)C=CC(=O)O1)CC1(O)C(CCC34CC13C(=O)OC4c1ccoc1)O2", "note": "(configuration not stated)", "growth inhibition": "4.25% (inactive)"}
{"smiles": "COc1ccc(Cl)cc1NC(=O)Oc1cc2ccccc2cc1C(=O)Nc1ccccc1", "growth inhibition": "-8.05% (inactive)"}
{"smiles": "O=C(O)C(Cc1ccc(OS(=O)(=O)Cc2ccccc2)cc1)NS(=O)(=O)Cc1ccccc1", "note": "(configuration not stated)", "growth inhibition": "5.2% (inactive)"}
{"smiles": "O=C1OC(c2ccccc2Cl)Sc2ccccc21", "note": "(configuration not stated)", "growth inhibition": "25.1% (inactive)"}
{"assay": "NCI Yeast Anticancer Drug Screen. Data for the sgs1 mgt1 strain (AID 161);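 note: 0% = growth of cultures given vehicle only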", "settings": "S. cerevisiae sgs1 mgt1 strain, at 50.0 µM, stronger effect = higher value", "how_it_was_run": "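Read-out: growth inhibition vs vehicle controls. Cells: mutant yeast strain deficient in DNA damage repair.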"}
{"smiles": "C=CCN(C)C(=O)CCCCCCCC1C(CCCCCCCC)C2(Cl)C(Cl)=C(Cl)C1(Cl)C2(Cl)Cl", "note": "(configuration not stated)", "growth inhibition": "8.6% (inactive)"}
{"smiles": "CC1=CC=NN2C(=O)[C@H](C)C2C1", "note": "(some centres not stated)", "growth inhibition": "0.3% (inactive)"}
{"smiles": "COC1(OC)N=C(N)C2(C#N)C(C)=C3NCN(C)N=C3C12C#N", "note": "(configuration not stated)", "growth inhibition": "-44% (inactive)"}
{"smiles": "Cn1c(=O)c2[nH]c(SCCc3ccccc3)nc2n(C)c1=O", "growth inhibition": "6.15% (inactive)"}
{"smiles": "CCCCCC[C@H](C/C=C\\CCCCCCCC(=O)OCCCC)OC(C)=O", "growth inhibition": "-10.2% (inactive)"}
{"smiles": "CCOc1ccccc1NCN1C(=O)c2ccccc2C1=O", "growth inhibition": "-12.2% (inactive)"}
{"smiles": "CC(=O)C(C)(C)CCC(C)(C)C(C)=O", "growth inhibition": "-4% (inactive)"}
{"smiles": "ClC(Cl)(Cl)C1CCC2CCCC21", "note": "(configuration not stated)", "growth inhibition": "-3.45% (inactive)"}
{"smiles": "O=S(=O)(O)c1cc(N=Nc2cc(S(=O)(=O)O)c3ccccc3c2O)ccc1/C=C/c1ccc(N=Nc2cc(S(=O)(=O)O)c3ccccc3c2O)cc1S(=O)(=O)O", "growth inhibition": "17.6% (inactive)"}
{"smiles": "C/C(=N\\Nc1ccccc1)c1sc(-c2nc(C)c(/C(C)=N/Nc3ccccc3)s2)nc1C", "growth inhibition": "14.3% (inactive)"}
{"smiles": "CC(C)(C)C(=O)Nc1c(Cl)c(C2CC2)nn1-c1ccccc1", "growth inhibition": "24.7% (inactive)"}
{"smiles": "CC1(C)SC(C)(C)C1=O", "growth inhibition": "-0.6% (inactive)"}
{"smiles": "CC(=O)OCC1OC(n2ccc(=O)[nH]c2=O)CC1N=[N+]=[N-]", "note": "(configuration not stated)", "growth inhibition": "1.05% (inactive)"}
{"smiles": "O=C(Nc1cccc(Cl)c1)c1cc2cc(N=Nc3ccc(Br)cc3)ccc2oc1=O", "growth inhibition": "27% (inactive)"}
{"smiles": "CC(CN(C)C)CN1c2ccccc2Sc2ccccc21", "note": "(configuration not stated)", "growth inhibition": "-7% (inactive)"}
{"smiles": "COC1=C(OC)C(=O)C(Sc2ccc3ccccc3c2)=C(Cl)C1=O", "growth inhibition": "93.8% (active)"}
{"smiles": "C[Si](C)(C)c1ccc(-c2ccccc2)cc1", "growth inhibition": "2.25% (inactive)"}
{"smiles": "Cc1nc(Nc2ccc(Cl)cc2)c2cnn(-c3ccccc3)c2n1", "growth inhibition": "-8% (inactive)"}
{"smiles": "ClCCOC(c1ccc(Cl)cc1)c1ccc(Cl)cc1", "growth inhibition": "-4.55% (inactive)"}
{"smiles": "Cc1ccc(OCC(=O)C2CSc3ccc(Cl)cc32)cc1", "note": "(configuration not stated)", "growth inhibition": "26.4% (inactive)"}
{"smiles": "OCc1ccccc1F", "growth inhibition": "-20.6% (inactive)"}
{"smiles": "C/C(CCn1[nH]c(=O)ccc1=O)=N\\N=C(N)N", "growth inhibition": "-0.65% (inactive)"}
{"smiles": "S=C(N/N=C1\\CSCc2ccccc21)Nc1cc(Cl)ccc1Cl", "growth inhibition": "6.05% (inactive)"}
{"smiles": "O=c1/c(=C/c2ccco2)sc2nc3ccccc3n12", "growth inhibition": "14.5% (inactive)"}
{"smiles": "CO/N=C1\\CC(NC(=O)C(F)(F)F)c2ccsc21", "note": "(configuration not stated)", "growth inhibition": "8% (inactive)"}
{"smiles": "COc1cc(NCCCCCNC(C)C)c2nccc(C)c2c1", "growth inhibition": "56.6% (inactive)"}
{"smiles": "Cc1ccc(N(C)C(=O)Nc2ccccc2)c(C)c1", "growth inhibition": "8.6% (inactive)"}
{"smiles": "CC(=O)n1cc(CS)c(=O)[nH]c1=O", "growth inhibition": "-2.5% (inactive)"}
{"smiles": "Cc1cccc(C)c1/[N+]([O-])=C/c1cccc([N+](=O)[O-])c1", "growth inhibition": "-3.3% (inactive)"}
{"smiles": "COc1nc(C(O)C2OC(C)(C)OCC2O)[nH]c1C#N", "note": "(configuration not stated)", "growth inhibition": "7.75% (inactive)"}
{"smiles": "COC(CN(C)C(=S)Nc1cccc2ccccc12)OC", "growth inhibition": "-23.6% (inactive)"}
{"smiles": "N#CC(C#N)c1ccc(C(C#N)C#N)cc1", "growth inhibition": "0.25% (inactive)"}
{"smiles": "CCCC1c2c(ccc3ccccc23)Oc2ccc3ccccc3c21", "growth inhibition": "-19.6% (inactive)"}
{"smiles": "c1ccc2c(c1)ccc1c3ccccc3ncc21", "growth inhibition": "32.6% (inactive)"}
{"smiles": "C=CCNC(=S)Nc1c(C)cc(C)cc1C", "growth inhibition": "9.65% (inactive)"}
{"smiles": "CCn1c2ccc(N(C)C)cc2c2cc(N(C)C)ccc21", "growth inhibition": "-24.1% (inactive)"}
{"smiles": "CC1(C)OC2(CC1C1(C)C=CC(=O)O1)CC1(O)C(CCC34CC13C(=O)OC4c1ccoc1)O2", "note": "(configuration not stated)", "growth inhibition": "-10.3% (inactive)"}
{"smiles": "COc1ccc(Cl)cc1NC(=O)Oc1cc2ccccc2cc1C(=O)Nc1ccccc1", "growth inhibition": "-21.4% (inactive)"}
{"smiles": "O=C(O)C(Cc1ccc(OS(=O)(=O)Cc2ccccc2)cc1)NS(=O)(=O)Cc1ccccc1", "note": "(configuration not stated)", "growth inhibition": "8.1% (inactive)"}
{"smiles": "O=C1OC(c2ccccc2Cl)Sc2ccccc21", "note": "(configuration not stated)", "growth inhibition": "20.1% (inactive)"}
